Bioassay records (PubChem BioAssay)
DAX1 inh-1 = NR0B1 (DAX1) inhibition; P51843; HEK293 Gal4-DAX1 luciferase reporter, luminescence; inhibition, % at 6.75 µM; hit rate 0.99% among 340,000; AID 504766;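 active means inhibition above the mean over all tested compounds plus 3 SD, cut at about 4.2% in these data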;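 further: 0% = DAX1-transfected cells with DMSO and 100% = empty-vector control cells with DMSO; inhibition shows as a rise in luminescence from relieved DAX1 repression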
Target sequence (P51843 207-470 limits assumed): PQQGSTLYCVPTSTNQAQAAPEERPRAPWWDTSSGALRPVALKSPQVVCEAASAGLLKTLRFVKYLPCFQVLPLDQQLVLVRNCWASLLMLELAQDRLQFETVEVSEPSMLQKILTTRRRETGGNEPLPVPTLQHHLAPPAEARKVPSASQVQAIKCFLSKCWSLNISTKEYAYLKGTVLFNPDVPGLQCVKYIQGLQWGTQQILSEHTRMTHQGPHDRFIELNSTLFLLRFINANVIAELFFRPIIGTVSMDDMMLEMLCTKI
DAX1 inh-2 = blocks DAX1 repression of SF-1 activated StAR promoter | HEK293T StAR-luciferase reporter, SF-1/DAX-1 repression relief | inhibition, % at 6.8 µM | hit rate 1.1% among 370,000;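 active means inhibition above the mean over all tested compounds plus 3 SD, cut at about 3.6% in these data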;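 further: 0% = DAX-1 cells with DMSO and 100% = cells lacking DAX-1 with DMSO; higher inhibition means more luminescence from relief of DAX-1 repression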
ssDAF12 agonist = S. stercoralis DAF-12 activation, primary screen. AID 652126. HEK293 ssDAF-12/GRIP1 lit1-tk-luc reporter, luminescence; % of 3 µM dafachronic acid response. activation, % at 6.8 µM. hit rate 1% among 370,000;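 active means activation above the mean over all tested compounds plus 3 SD, cut at about 0.9% in these data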;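 further: 0% = DMSO-only wells and 100% = 3 µM delta7-dafachronic acid wells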
SMARCA2 act = increases SMARCA2 function in MMTV reporter cells | MG213 cells, MMTV-luciferase reporter, dexamethasone, overnight | activation, % at 9.1 µM | hit rate 1% among 370,000 | AID 652017; in the data active means activation above about 7.8%;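 further: 0% = vehicle wells and 100% = reference activator wells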
hcDAF12 agonist = activators of H. contortus DAF-12 nuclear receptor; HEK293 hcDAF-12 lit1-tk-luc reporter, luminescence; 0% DMSO, 100% Δ7-dafachronic acid; activation, % at 6.8 µM; hit rate 1.4% among 370,000;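 active means activation above the mean of all tested compounds plus 3 SD, cut at about 5.5% in these data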;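 further: 100% = response to 3 µM Δ7-dafachronic acid high control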
hgDAF-12 ag = hgDAF-12 agonism, primary luciferase screen | hit rate 1.8% among 370,000 | AID 687014 | HEK293 GAL4-hgDAF12 UAS-luciferase reporter, agonist luminescence; normalized to butyrate control | activation, % at 6.8 µM;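 active means activation above a cutoff set at the mean of all screened compounds plus 3 SD, cut at about 10% in these data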;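 further: 0% = DMSO wells and 100% = sodium butyrate wells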
Active calls of the source: *; / = no result shown. In the library only some 4.8% were active in any assay of this set; here they are far more common.

SMILES	DAX1 inh-1	DAX1 inh-2	ssDAF12 agonist	SMARCA2 act	hcDAF12 agonist	hgDAF-12 ag
Cc1cc(=S)c2ccccc2[nH]1	-0.4	-0.8	1.3*	-0.8	-0.4	-2.4
O=C(Nc1ccc2c(c1)OCO2)c1cc(-c2ccccc2Cl)on1	1.4	0.7	-1.2	3.7	1.8	7.3
COc1cc(C(=O)Nc2c(C(=O)O)[nH]c3ccccc23)cc(OC)c1OC	1.3	0.1	0.7	-2.9	6.1*	1.3
COc1ccccc1/C=C/C=N/NC(=O)c1cccs1	7.2*	0.7	0.0	2.2	1.6	9.7
CCn1c2ccccc2c2cc(C=Nn3c(-c4ccccn4)n[nH]c3=S)ccc21	/	-3.5	-1.9	-3.1	-0.6	-3.4
CCn1c(=O)c2cc(C(=O)NCC(OC)OC)sc2c2ccccc21	6.2*	-0.5	-1.1	-1.8	-2.1	-2.2
Nn1c(SCC(=O)Nc2ccc(S(=O)(=O)Nc3nccs3)cc2)nnc1-c1ccco1	/	0.2	-1.6	-0.3	-2.0	0.7
CCN(CC(=O)NCc1ccncc1)S(=O)(=O)c1cc(Cl)ccc1Cl	4.2*	0.0	-1.1	-2.6	-2.8	3.2
CC(C)n1cnc2c(NCc3ccc(S(N)(=O)=O)cc3)nc(NCc3ccc(S(N)(=O)=O)cc3)nc21	0.2	-0.1	-1.2	-0.3	-2.4	1.8
CCOC(=O)[C@@]12CCC3=C1N(CCC3)C(=O)[C@H](CC(=O)N1CCCC1)C2	/	-0.4	-0.6	-2.2	-1.1	-1.3
CN(C)CCCN(C(=O)c1cc(Cl)sc1Cl)c1nc2cc3c(cc2s1)OCO3	1.1	4.1*	0.2	0.9	3.3	3.4
COc1ccc(N2CCCC2)c(NC(=O)COc2ccccc2Cl)c1	0.4	0.4	1.5*	-1.3	3.6	1.3
CC(=O)Nc1ccc(S(=O)(=O)NCC(=O)Nc2ccc3c(c2)OCO3)cc1	-2.1	-0.1	2.1*	1.2	-1.4	-1.5
O=c1oc2ccccc2n1Cc1cccc(Cl)c1	6.4*	0.2	-1.6	-5.9	-3.3	1.8
O=c1c2ccccc2oc2cc(-c3ccc4[nH]ccc4c3)ccc12	-1.9	0.2	-0.4	2.9	3.0	11.2*
COc1ccccc1C(=O)CSc1ccccn1	3.3	1.4	-0.3	3.1	0.4	7.3
COc1ccc(CCNCC(O)COc2cccc(C)c2)cc1OC (stereo unspecified)	/	0.3	-1.0	-2.4	0.7	0.3
CN(CC(=O)Nc1ccc(F)cc1)C(=O)COC(=O)CN1C(=O)NC2(CCCC2)C1=O	-0.2	0.7	-0.7	0.9	5.8*	-0.3
O=C(CC1SC(=Nc2ccccc2)N(CCc2ccccn2)C1=O)Nc1ccc(F)cc1 (stereo unspecified)	-1.5	-0.9	-1.1	-3.1	6.2*	1.7
c1ccc(CSc2ccc(-c3ccccn3)nn2)cc1	1.5	3.4	0.4	0.5	4.9	12.1*
COc1cccc(NC(=O)c2cnc[nH]2)c1	0.9	0.6	-0.3	3.6	0.0	4.1
O=C(NCc1ccc(Cl)cc1)Nc1ccc(F)cc1	-0.1	0.9	-0.5	5.1	-0.2	2.9
CCCCS(=O)(=O)N1CCCc2nc(C)c(C)cc21	/	0.5	-1.2	-1.9	0.1	2.7
CCOC(=O)C1=CC[C@H]2c3c(c4ccccc4n3C)C(=O)C1N2C	5.1*	0.2	-1.0	0.7	0.7	-1.1
C[C@@H]1CN([C@@H](C)CO)C(=O)CCCn2cc(nn2)CO[C@H]1CN(C)C(=O)Nc1ccc(F)cc1	/	0.2	-1.0	-1.7	0.8	3.5
CN(c1cccnc1)c1ccc(NC(=O)Cc2cn(Cc3ccccc3)c3ccccc23)cc1Br	/	-0.9	-1.3	-5.4	-2.7	-1.4
Cc1ccc(NC(=O)COc2ccc(C3SCCS3)cc2)cc1	0.7	-0.6	-0.7	-3.2	-1.6	-1.9
Cc1sc2nc(SCC(=O)c3ccc(O)c(O)c3)n(C)c(=O)c2c1C	/	-0.6	-0.9	-6.9	-2.2	3.6
COCCN(CCOC)C(=O)c1sc2nc(-c3ccccc3)cn2c1C	-1.8	0.2	-1.3	2.0	0.9	-0.3
